# Laboratory results published in PubChem BioAssay.
# A number with no mark means an inactive call. A call without a number means that no potency is given here. For some assays here: Potency and affinity values are given separately. Calls of active or inactive are those of the source. Unless noted, no rule for the calls is given here.
# Key:
# [1] = antimalarial activity against Dd2 strain (AID 2302;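 active = growth inhibition above 50% at the single 2 µM test dose, taken to imply half-maximal potency below 2 µM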); settings: P. falciparum Dd2 in RBCs, LDH growth readout, 72 h; at 2 µM; active compounds read high
# [2] = HepG2 cytotoxicity, primary screen, cytotoxicity control for P. falciparum antimalarial project, cell-based, ATP luminescence (AID 2303;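 active = inhibition above 50%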); settings: HepG2 viability, 24-48 h, at 10 µM, active compounds read high
# [3] = molecular target: L-lactate dehydrogenase (Plasmodium falciparum (isolate CDC / Honduras)) (UniProt Q27743); experiment: PfLDH activity inhibition – cell lysate, 3D7 strain, counter-screen for P. falciparum growth inhibition project (AID 2304); settings: P. falciparum 3D7 crude extract, LDH APAD/NBT absorbance; at 2 µM; active compounds read high
# [4] = inhibition of 3D7 malaria parasite growth – strain 3D7 (AID 2306); settings: P. falciparum 3D7 erythrocytic growth, LDH absorbance, 72 h; at 2 µM; active compounds read high
# [5] = molecular target: Calcium-dependent protein kinase 1 (Plasmodium falciparum (isolate 3D7)) (UniProt P62344); experiment: PfCDPK1 kinase inhibitors, biochemical, TCAMS library (AID 1159585; cut-off not given, nearly all actives have IC50 up to about 0.98 µM;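 also: inhibitors leave more ATP so luminescence rises with inhibition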); settings: recombinant PfCDPK1, Kinase-Glo ATP depletion luminescence
# [6] = molecular target: Plasmodium falciparum protein kinase 6 (PK6, PF3D7_1337100) (UniProt Q8IDW1); experiment: PfPK6 kinase inhibitors, biochemical, TCAMS library (AID 1159586); settings: recombinant PfPK6, Kinase-Glo ATP depletion luminescence
# [7] = molecular target: Protein kinase 7 (PK7), Plasmodium falciparum 3D7 (PF3D7_0213400) (UniProt Q7YTF7); experiment: inhibition of Plasmodium PK7 catalytic activity – biochemical, TCAMS antimalarial set, Kinase-Glo luminescence (AID 1159587); settings: recombinant PfPK7, Kinase-Glo ATP depletion luminescence
# [8] = molecular target: Calcium-dependent protein kinase 4 (Plasmodium falciparum (isolate 3D7)) (UniProt Q8IBS5); experiment: PfCDPK4 kinase inhibitors, biochemical, TCAMS library (AID 1159588; cut-off not given, nearly all actives have IC50 up to about 0.91 µM); settings: recombinant PfCDPK4, Kinase-Glo ATP depletion luminescence
# Calcium-dependent protein kinase 4 (Plasmodium falciparum (isolate 3D7)), sequence (Q8IBS5 whole entry, looked up): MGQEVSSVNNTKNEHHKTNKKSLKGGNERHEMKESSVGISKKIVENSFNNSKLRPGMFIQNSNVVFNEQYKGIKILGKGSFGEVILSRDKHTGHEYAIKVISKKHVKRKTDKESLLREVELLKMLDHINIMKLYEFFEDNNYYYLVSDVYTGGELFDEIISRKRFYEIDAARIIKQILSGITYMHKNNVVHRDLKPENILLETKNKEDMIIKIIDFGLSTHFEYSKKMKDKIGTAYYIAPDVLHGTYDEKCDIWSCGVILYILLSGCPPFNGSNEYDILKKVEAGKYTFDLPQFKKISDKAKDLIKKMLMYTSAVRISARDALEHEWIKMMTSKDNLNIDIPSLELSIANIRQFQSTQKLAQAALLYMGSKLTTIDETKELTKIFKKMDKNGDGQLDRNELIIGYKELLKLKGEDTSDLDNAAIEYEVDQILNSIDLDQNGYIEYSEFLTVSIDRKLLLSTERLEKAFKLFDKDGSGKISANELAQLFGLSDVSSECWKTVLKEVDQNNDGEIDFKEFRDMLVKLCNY
# L-lactate dehydrogenase (Plasmodium falciparum (isolate CDC / Honduras)), sequence (Q27743 whole entry, looked up): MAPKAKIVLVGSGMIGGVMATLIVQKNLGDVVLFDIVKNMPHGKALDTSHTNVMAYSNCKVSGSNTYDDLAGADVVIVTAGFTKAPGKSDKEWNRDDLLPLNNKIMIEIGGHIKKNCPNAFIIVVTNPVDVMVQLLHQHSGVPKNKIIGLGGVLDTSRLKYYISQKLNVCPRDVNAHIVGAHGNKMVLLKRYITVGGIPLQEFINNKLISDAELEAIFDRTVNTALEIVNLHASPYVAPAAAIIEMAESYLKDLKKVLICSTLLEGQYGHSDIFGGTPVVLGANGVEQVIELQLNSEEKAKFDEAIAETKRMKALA
# Calcium-dependent protein kinase 1 (Plasmodium falciparum (isolate 3D7)), sequence (P62344 whole entry, looked up): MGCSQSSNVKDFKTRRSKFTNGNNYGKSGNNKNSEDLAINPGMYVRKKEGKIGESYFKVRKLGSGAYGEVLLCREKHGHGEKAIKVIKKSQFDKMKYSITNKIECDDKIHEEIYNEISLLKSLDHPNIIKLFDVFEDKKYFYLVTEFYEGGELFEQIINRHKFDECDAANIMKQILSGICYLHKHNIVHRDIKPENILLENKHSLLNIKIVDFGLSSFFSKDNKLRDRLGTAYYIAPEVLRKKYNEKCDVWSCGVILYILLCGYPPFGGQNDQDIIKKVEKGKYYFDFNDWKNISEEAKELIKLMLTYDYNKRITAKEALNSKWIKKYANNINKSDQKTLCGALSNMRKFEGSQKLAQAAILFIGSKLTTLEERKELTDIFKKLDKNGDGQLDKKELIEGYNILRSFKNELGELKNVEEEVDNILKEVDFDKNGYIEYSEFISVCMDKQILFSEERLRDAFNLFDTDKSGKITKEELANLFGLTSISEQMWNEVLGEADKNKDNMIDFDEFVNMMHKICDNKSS
# Protein kinase 7 (PK7), Plasmodium falciparum 3D7 (PF3D7_0213400), sequence (Q7YTF7 1-343): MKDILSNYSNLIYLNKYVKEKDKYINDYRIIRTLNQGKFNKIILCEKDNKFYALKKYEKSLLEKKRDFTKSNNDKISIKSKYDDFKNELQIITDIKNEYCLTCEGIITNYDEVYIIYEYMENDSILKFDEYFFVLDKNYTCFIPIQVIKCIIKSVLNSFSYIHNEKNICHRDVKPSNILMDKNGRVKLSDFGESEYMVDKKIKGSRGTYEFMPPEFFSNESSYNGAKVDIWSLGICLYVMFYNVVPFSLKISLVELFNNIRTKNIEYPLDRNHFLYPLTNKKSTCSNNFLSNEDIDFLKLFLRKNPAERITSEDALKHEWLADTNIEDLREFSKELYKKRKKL
# Plasmodium falciparum protein kinase 6 (PK6, PF3D7_1337100), sequence (Q8IDW1 1-305): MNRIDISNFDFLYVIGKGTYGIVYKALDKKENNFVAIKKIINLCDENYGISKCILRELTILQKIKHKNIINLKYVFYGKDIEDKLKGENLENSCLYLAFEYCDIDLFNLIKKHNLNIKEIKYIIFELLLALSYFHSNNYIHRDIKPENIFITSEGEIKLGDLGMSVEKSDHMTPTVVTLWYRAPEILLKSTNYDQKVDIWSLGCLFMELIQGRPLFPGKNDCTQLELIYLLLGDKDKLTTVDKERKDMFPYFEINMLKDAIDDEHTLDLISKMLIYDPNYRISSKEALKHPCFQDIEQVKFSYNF
Compound,growth inhibition [1],inhibition [2],inhibition [3],growth inhibition [4],outcome [5],outcome [6],outcome [7],outcome [8]
COc1ccc(C2CC(c3ccccc3O)=NN2C(=O)c2ccco2)cc1OC (stereo not given),68% (active),11%,1%,96% (active),inactive,inactive,inactive,inactive
CCOc1ccccc1C1CCN(CCCCNC(=O)c2ccc(NC(=O)c3ccc(Cl)cc3)cc2)CC1,27%,13%,1%,95% (active),inactive,inactive,inactive,inactive
NC(=NC1CC1)c1ccc2nc(CCCCCc3nc4ccc(C(N)=NC5CC5)cc4[nH]3)[nH]c2c1,72% (active),-3%,2%,89% (active),inactive,inactive,inactive,inactive
CCCNC(=O)c1cncc(-c2ccc(CNC3Cc4ccccc4C3)cc2)c1,21%,9%,-8%,97% (active),inactive,inactive,inactive,inactive
CS(=O)(=O)N(c1cccc(F)c1)c1cc(C(=O)N[C@@H](Cc2ccccc2)[C@H](O)CNCc2cccc(C(F)(F)F)c2)cc(N2CCCC2=O)c1,92% (active),14%,1%,98% (active),inactive,inactive,inactive,inactive
CC(=O)c1ccc2nc[nH]c(=O)c2c1,99% (active),79% (active),-1%,96% (active),inactive,inactive,inactive,inactive
Cn1c(Sc2ncnc3sccc23)nc2ccccc21,100% (active),-12%,5%,100% (active),inactive,inactive,inactive,inactive
CC(=O)Nc1ccc2[nH]cc(C3CCN(CCC4CCN(C(=O)/C=C/c5ccc(Cl)c(Cl)c5)CC4)CC3)c2c1,7%,13%,4%,95% (active),inactive,inactive,inactive,inactive
Cc1ccc(CNC(=O)[C@H](Cc2ccccc2)Nc2ccnc(NCC3CCCCC3)n2)cc1,61% (active),84% (active),-2%,92% (active),inactive,inactive,inactive,inactive
CC(=O)Nc1ccc(C(=O)Nc2ccc(-c3cccc(-c4nc5ccc(C(F)(F)F)cc5[nH]4)c3)cc2)cn1,98% (active),29%,-2%,102% (active),inactive,inactive,inactive,inactive
Nc1ccnc(N2CCC(CCOc3cc(C(F)(F)F)nc4c(C(F)(F)F)cccc34)CC2)c1,17%,35%,-1%,98% (active),inactive,inactive,inactive,inactive
Cc1cccn2c(=O)c3cc(C(=O)NC(C)c4ccccc4)c(=N)n(CCN4CCOCC4)c3nc12 (stereo not given),5%,6%,4%,101% (active),inactive,inactive,inactive,inactive
CC(=O)Nc1nc(C(=O)Nc2cccc(-c3ccc(-c4nc5c(C)cccc5[nH]4)cc3)c2)cs1,61% (active),100% (active),-3%,100% (active),inactive,inactive,inactive,inactive
Cc1ccc(C(=O)NC2CC2)cc1-c1ccc2c(cnn2S(=O)(=O)c2ccc(F)cc2)c1,69% (active),7%,-2%,93% (active),inactive,inactive,inactive,inactive
CCC[C@@H]([C@@H](CC1CCCCC1)C(=O)NC(C(=O)Nc1nccs1)C(CC)c1ccccc1)N(O)C=O (stereo not given in full),19%,50% (active),-4%,89% (active),inactive,inactive,inactive,inactive
COc1cc(Nc2nccc(N3CCC(NC(=O)Nc4cc(C)ccc4C)C3)n2)cc(OC)c1OC (stereo not given),52% (active),13%,4%,91% (active),inactive,inactive,inactive,inactive
COc1ccc(Nc2nccc(N3CCC(NC(=O)Nc4cccc(OC)c4)C3)n2)cc1 (stereo not given),48%,23%,-1%,99% (active),inactive,inactive,inactive,inactive
Clc1ccc(Nc2nc(Nc3ccc(Cl)c(Cl)c3)nc(Sc3nc4ccccc4[nH]3)n2)cc1Cl,100% (active),10%,1%,99% (active),inactive,inactive,inactive,inactive
O=c1[nH]nc(-c2ccc(N3CCCC3)c([N+](=O)[O-])c2)c2ccccc12,39%,2%,-6%,100% (active),inactive,inactive,inactive,inactive
CCOC(=O)c1ccc(NC(=O)Nc2ccc(-c3cccc(-c4nc5c(C)cccc5[nH]4)c3)cc2)cc1,100% (active),91% (active),-2%,101% (active),inactive,inactive,inactive,inactive

Compound,growth inhibition [1],inhibition [2],inhibition [3],growth inhibition [4],outcome [5],outcome [6],outcome [7],outcome [8]
O=C(Nc1cccc(-c2cccc(-c3nc4ccc(C(F)(F)F)cc4[nH]3)c2)c1)c1cnc[nH]1,100% (active),14%,2%,101% (active),inactive,inactive,inactive,inactive
FC(F)(F)c1ccc2nc(-c3ccc(-c4ccc(CNCc5cnn(-c6ccccc6)n5)cc4)cc3)[nH]c2c1,76% (active),35%,-1%,100% (active),inactive,inactive,inactive,inactive
O=C(Cn1c(CCc2cccc(F)c2F)nc(=O)c2cccnc21)N(Cc1ccc(-c2ccc(C(F)(F)F)cc2)cc1)C1CCN(C2CCSCC2)CC1,63% (active),49%,3%,101% (active),inactive,inactive,inactive,inactive
COc1ccc(NC(=O)/C=C/c2ccccc2Cl)cc1OCCN1CCC(N2CCCC2)CC1,23%,22%,-1%,102% (active),inactive,inactive,inactive,inactive
O=C(/C=C/c1cccc(C(F)(F)F)c1)NCCCCCN1CCN(C(=O)Nc2ccc(Cl)c(Cl)c2)CC1,-1%,29%,4%,89% (active),inactive,inactive,inactive,inactive
CN(C)CCNCc1ncsc1-c1ccc2c(Nc3ccc(F)cc3Cl)ccnc2c1,95% (active),-1%,0%,100% (active),inactive,inactive,inactive,inactive
O=C(c1ccc(OCCn2ccnc2)cc1)N1CCC(c2ccc(Br)cc2)C1 (stereo not given),99% (active),49%,-3%,100% (active),inactive,inactive,inactive,inactive
CC(C)CN(Cc1c(O)ccc2[nH]c(-c3ccc(F)cc3F)nc12)CC(C)C,92% (active),11%,-2%,98% (active),inactive,inactive,inactive,inactive
CS(=O)(=O)Nc1ccc(-c2ccc3ccnc(N)c3c2)cc1,75% (active),31%,-3%,85% (active),inactive,inactive,inactive,inactive
c1ccc(-c2csc(Nc3nc4cc5c(cc4s3)OCO5)n2)nc1,99% (active),46%,-3%,81% (active),inactive,inactive,inactive,inactive
COc1ccc(N(c2nc(-c3cc(Cl)ccc3Cl)cs2)C2CCNC2)cc1 (stereo not given),9%,21%,3%,95% (active),inactive,inactive,inactive,inactive
CCOC(=O)c1cncc(/C=C/c2cc(C)cnc2N)c1,3%,4%,-4%,86% (active),inactive,inactive,inactive,inactive
Cc1[nH]nc2cc(Nc3nccc(Nc4ccc(Oc5ccccc5)cc4)n3)ccc12,98% (active),8%,-7%,101% (active),inactive,inactive,inactive,inactive
Cc1ccccc1CCNC(=O)c1ccc(N2CCN(c3ccncc3)CC2)nc1,20%,10%,-3%,95% (active),inactive,inactive,inactive,inactive
Cc1cnc(C(=O)Nc2ccc(-c3cccc(-c4nc5ccccc5[nH]4)c3)cc2)cn1,8%,77% (active),-3%,93% (active),inactive,inactive,inactive,inactive
CCCCCN1CCCCC(NS(=O)(=O)c2ccc(C(=O)Nc3ccc(C(F)(F)F)cc3)cc2)C1 (stereo not given),-4%,34%,-2%,89% (active),inactive,inactive,inactive,inactive
CCC(C)NC(=O)Nc1ccc(-c2cccc(-c3nc4ccc(C(F)(F)F)cc4[nH]3)c2)cc1 (stereo not given),-1%,45%,0%,97% (active),inactive,inactive,inactive,inactive
CN1CCN(c2ccnc3ccc(NC(=O)Nc4ccc(Cl)c(Cl)c4)cc23)CC1,17%,0%,-4%,97% (active),inactive,inactive,inactive,inactive
FC(F)(F)c1ccc2nc(-c3ccc(-c4cccc(CNCCc5ccncc5)c4)s3)[nH]c2c1,95% (active),20%,-6%,100% (active),inactive,inactive,inactive,inactive
CCOc1c(Br)cc(Br)cc1CNCCCCNc1nc2ccccc2[nH]1,37%,25%,-4%,101% (active),inactive,inactive,inactive,inactive
